Assay results as given in PubChem BioAssay (Tox21).
Results filed as inconclusive are left out. Entries that show only a call come without a potency. Active and inactive are the calls of the source. Calls come from the whole dose curve; as a rule, active = well fitted curve in the direction sought with a large enough effect in the repeat runs; inconclusive = weak or mixed curves; inactive = no such curve, though single readings can be large; an effect the other way counts as inactive or inconclusive.

Legend:
[1] = target: Cytochrome P450 1A2 (Homo sapiens) (UniProt P05177); experiment: Cytochrome P450 Family 1 Subfamily A Member 2 (CYP1A2) small molecule antagonists: luciferase reporter qHTS assay (AID 1671199); note: potency is the fitted concentration of half-maximal effect
Chain of Cytochrome P450 1A2 (Homo sapiens) (P05177 whole entry, looked up): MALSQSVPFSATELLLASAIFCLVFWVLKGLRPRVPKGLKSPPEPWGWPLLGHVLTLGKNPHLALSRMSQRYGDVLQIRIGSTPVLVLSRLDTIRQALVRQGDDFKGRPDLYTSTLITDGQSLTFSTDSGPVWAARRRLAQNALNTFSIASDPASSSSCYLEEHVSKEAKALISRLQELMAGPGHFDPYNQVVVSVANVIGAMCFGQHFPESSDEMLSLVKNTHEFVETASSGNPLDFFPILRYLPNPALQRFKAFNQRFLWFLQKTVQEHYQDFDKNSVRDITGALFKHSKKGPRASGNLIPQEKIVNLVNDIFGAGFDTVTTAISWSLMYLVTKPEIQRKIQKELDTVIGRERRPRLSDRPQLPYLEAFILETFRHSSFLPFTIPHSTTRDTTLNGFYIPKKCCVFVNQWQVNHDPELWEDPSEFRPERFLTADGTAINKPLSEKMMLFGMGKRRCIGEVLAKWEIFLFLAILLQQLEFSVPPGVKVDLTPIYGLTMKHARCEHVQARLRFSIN
How it was run: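 P450-Glo CYP1A2 enzyme–proluciferin substrate mix with compound 10 min at room temperature, then NADPH regeneration 1 h at room temperature. Luciferin detection reagent added, luminescence read after 20 min; furafylline positive control.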

[2] = target: Voltage-gated inwardly rectifying potassium channel KCNH2 (Homo sapiens) (UniProt Q12809); experiment: Human Ether-a-go-go-Related Gene (hERG) channel small molecule antagonists: fluorescence cell-based qHTS assay (AID 1671200);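 note: hERG-expressing U2OS cells given a thallium stimulus after FluxOR II dye loading; series mostly up to about 77 µM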
Chain of Voltage-gated inwardly rectifying potassium channel KCNH2 (Homo sapiens) (Q12809 whole entry, looked up): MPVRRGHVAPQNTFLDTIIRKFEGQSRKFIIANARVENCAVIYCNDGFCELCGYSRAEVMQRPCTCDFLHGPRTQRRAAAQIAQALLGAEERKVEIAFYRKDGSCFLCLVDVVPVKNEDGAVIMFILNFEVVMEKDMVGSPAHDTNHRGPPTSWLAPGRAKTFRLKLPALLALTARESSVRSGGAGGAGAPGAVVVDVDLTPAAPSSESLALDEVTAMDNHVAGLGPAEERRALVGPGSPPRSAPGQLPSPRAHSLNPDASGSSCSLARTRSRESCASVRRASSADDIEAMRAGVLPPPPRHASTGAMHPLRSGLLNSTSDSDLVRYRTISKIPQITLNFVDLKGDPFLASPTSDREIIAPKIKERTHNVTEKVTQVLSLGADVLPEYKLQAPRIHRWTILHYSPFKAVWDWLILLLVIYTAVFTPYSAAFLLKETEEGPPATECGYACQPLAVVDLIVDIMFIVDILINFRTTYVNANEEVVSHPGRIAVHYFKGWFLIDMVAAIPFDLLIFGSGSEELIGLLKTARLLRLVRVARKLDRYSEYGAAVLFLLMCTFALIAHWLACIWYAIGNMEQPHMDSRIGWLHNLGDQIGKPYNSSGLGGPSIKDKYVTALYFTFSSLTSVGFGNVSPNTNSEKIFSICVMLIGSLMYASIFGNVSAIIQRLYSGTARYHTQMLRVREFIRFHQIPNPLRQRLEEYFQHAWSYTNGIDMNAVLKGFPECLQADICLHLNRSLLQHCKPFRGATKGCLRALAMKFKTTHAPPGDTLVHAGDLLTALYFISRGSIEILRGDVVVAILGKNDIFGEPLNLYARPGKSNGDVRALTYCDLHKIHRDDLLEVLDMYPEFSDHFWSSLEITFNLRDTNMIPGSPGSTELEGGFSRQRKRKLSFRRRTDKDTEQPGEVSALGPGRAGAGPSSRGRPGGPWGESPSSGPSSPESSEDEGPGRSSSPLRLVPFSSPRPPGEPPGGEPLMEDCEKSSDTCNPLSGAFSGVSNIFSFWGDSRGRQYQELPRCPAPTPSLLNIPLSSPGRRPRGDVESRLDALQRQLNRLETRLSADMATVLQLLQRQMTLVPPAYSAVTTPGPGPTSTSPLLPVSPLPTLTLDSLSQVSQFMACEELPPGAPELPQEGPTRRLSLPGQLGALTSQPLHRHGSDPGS
How it was run: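 Cell line hERG-U2OS; dye FluxOR II, 1 h RT dark; Tl+ stimulus; ex 480/em 540 nm, read each second for 2 min.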

[3] = target: Cytochrome P450 3A4 (Homo sapiens) (UniProt P08684); experiment: Cytochrome P450 Family 3 Subfamily A Member 4 (CYP3A4) small molecule antagonists: luciferase reporter qHTS assay (AID 1671201); note: potency is the fitted concentration of half-maximal effect
Chain of Cytochrome P450 3A4 (Homo sapiens) (P08684 whole entry, looked up): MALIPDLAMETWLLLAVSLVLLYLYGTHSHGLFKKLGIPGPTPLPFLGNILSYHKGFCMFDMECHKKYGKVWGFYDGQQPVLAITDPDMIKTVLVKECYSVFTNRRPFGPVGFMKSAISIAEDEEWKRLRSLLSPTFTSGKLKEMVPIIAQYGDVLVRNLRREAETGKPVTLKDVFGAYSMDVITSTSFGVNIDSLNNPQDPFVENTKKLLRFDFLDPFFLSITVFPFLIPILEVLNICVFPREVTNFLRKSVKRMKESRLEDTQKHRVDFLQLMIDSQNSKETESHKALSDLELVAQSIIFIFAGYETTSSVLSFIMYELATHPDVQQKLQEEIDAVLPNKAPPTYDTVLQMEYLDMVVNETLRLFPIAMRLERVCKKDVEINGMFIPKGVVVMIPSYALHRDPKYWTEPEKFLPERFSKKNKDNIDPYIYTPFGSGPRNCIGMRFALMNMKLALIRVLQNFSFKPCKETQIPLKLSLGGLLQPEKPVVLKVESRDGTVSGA
How it was run: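 Room-temperature assay throughout: 10 min compound–enzyme/substrate preincubation, 1 h reaction after NADPH regeneration solution, 20 min detection. Luciferin formed from proluciferin substrate is quantified by luminescence.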
Note: nearly all actives have a fitted effect of over 50% in size.

SMILES	Potency [1]	Potency [2]	Potency [3]
O=C1Nc2ccc(Cl)cc2[C@@](C#CC2CC2)(C(F)(F)F)O1	17.4 µM (active)	inactive	inactive
OCCN1CN(CCO)CN(CCO)C1	inactive	inactive	inactive
Cn1cccc1	inactive	inactive	inactive
CCc1c(C(=O)O)c(=O)cnn1-c1ccc(Cl)cc1	inactive	inactive	inactive
Cc1ccc(-n2[nH]c(C)c(N=Nc3cccc(-c4cccc(C(=O)O)c4)c3O)c2=O)cc1C	inactive		inactive
Clc1cccnc1	35.6 µM (active)	inactive	inactive
CC(=O)OC1CCCCC1	inactive	inactive	inactive
O=CC1CC1	inactive	inactive	inactive
Cc1cc(C)c(C=O)c(C)c1	inactive	inactive	inactive
CC1=CCC(=O)O1	inactive	inactive	inactive
CCO[Si](C)(C)OCC	inactive	inactive	inactive
CSc1c(Cl)c(Cl)c(Cl)c(Cl)c1Cl	14.1 µM (active)	inactive	inactive
C[C@]12CC[C@H]3C(=CCc4cc(O)ccc43)[C@@H]1CCC2=O	35.6 µM (active)		20 µM (active)
C(=C/c1ccccc1)/c1ccccc1	inactive		inactive
CC(C)OC(=O)c1cc(C(=O)OC(C)C)cc([N+](=O)[O-])c1	2.33 µM (active)		inactive
O=C(O)Cc1ccc(OCCNC[C@H](O)c2ccccc2)cc1	inactive		inactive
